GLP1R ag – qHTS of GLP-1 Receptor Agonists; Glucagon-like peptide 1 receptor (Homo sapiens), P43220; HEK293 GLP-1R CRE-luciferase, luminescence, 4-6 h; cells express a hypersensitive GLP-1R form; Potency, µM (highest dose often 45.6 µM), for inactives: top-dose activation, hits mostly activators; actives 0.007% (n = 380,000); note: % of control where 0% means no effect
Target sequence (P43220 whole entry, looked up): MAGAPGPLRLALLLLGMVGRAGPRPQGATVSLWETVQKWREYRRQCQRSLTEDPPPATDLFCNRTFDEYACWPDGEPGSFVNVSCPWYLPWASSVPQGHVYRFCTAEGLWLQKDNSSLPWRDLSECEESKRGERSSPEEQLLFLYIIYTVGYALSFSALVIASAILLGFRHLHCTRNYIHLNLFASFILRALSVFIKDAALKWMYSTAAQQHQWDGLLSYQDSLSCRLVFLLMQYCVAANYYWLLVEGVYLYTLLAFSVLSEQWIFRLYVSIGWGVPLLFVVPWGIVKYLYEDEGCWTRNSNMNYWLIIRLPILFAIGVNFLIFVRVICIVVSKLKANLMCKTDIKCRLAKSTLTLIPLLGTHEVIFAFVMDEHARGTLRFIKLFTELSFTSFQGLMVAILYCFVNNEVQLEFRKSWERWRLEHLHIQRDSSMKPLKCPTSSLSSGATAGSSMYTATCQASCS
GLP1R cytotox – qHTS of GLP-1 Receptor Inverse Agonists: Cytotox Screen; Potency, µM (series often up to 38.3 µM), for the others: at the top dose activity change, negative = inhibition, actives largely listed as inhibitors; HEK293 cAMP-luciferase reporter cells, luminescence, 24 h; AID 624418, 2012; actives 0.13% (n = 410,000);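 note: loss of luciferase light is scored as toxicity; % is set by controls: 0 for no effect and ±100 for the full control effect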
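To flag toxic compounds, the library was rerun on cells for 24 hr at 37 deg C and 5% CO2. Viability-linked luminescence was captured 12 min after adding luciferase detection reagent.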
PTHR1 ag – qHTS for PTHR1 Agonists: Primary Screen; Parathyroid hormone/parathyroid hormone-related peptide receptor (Homo sapiens), Q03431; HEK293 GP2 PTHR1 cells, GloSensor cAMP luminescence, 1 h; Potency, µM (highest dose often 115 µM), for inactives: at the highest dose activation, hits mostly activators; actives 0.075% (n = 410,000); note: nearly all actives have a fitted effect of over 55% in size
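HEK-293-derived GP2 cells expressing PTHR1 and a GloSensor cAMP reporter, 3,000/well, plated overnight, given luciferin plus IBMX (each 0.5 mM as added) for 1 h at 37 °C, then compound for 1 h at 37 °C. Luminescence was read after 15 min at room temperature.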
RGS4 inhibitor – Inhibitors of Regulator of G Protein Signaling (RGS) 4: qHTS | Regulator of G-protein signaling 4 (Homo sapiens), P49798 | Transcreener GDP fluorescence polarization, RGS4-accelerated GTP hydrolysis | Potency, µM (highest dose often 114 µM), inactives show at the highest dose activity change, negative = inhibition, hits mostly inhibitors | actives 0.039% (n = 390,000) | AID 504845, 2011; note: % is set by controls: 0 for no effect and ±100 for the full control effect; nearly all actives have a fitted effect of over 75% in size
Target sequence (P49798 whole entry, looked up): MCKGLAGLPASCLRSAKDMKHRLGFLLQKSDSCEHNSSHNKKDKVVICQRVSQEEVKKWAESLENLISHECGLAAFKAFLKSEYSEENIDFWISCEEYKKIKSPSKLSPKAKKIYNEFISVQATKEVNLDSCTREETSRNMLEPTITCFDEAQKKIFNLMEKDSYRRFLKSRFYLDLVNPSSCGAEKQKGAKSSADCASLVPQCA
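MLSMR compounds (23 nl, pin-transferred) preincubated 10 min at room temperature with a 500nM (2x) first reagent, then RGS4 at 900nM (2x) plus Transcreener GDP mix added; fluorescence polarization (620/688 nm) read before and after 90 min at 30 °C.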
GLP-1R inv ag – qHTS of GLP-1 Receptor Inverse Agonists (Inhibition Mode); Potency, µM (top dose mostly 38.3 µM), for inactives: at the highest dose activity change, negative = inhibition, most hits filed as inhibitors; HEK293 GLP-1R CRE-luciferase, luminescence, 24 h; GLP-1R form is constitutively active; actives 1.6% (n = 410,000); Glucagon-like peptide 1 receptor (Homo sapiens), P43220; note: % is set by controls: 0 for no effect and ±100 for the full control effect; nearly all actives have a fitted effect of over 55% in size
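qHTS in 1536-well format: reporter HEK293 cells expressing constitutive GLP-1R activity in DMEM + 10% Nu serum, 24 hr with compounds at 37 deg C, luminescence read after 12 min with detection reagent.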
Starred values were filed as active, the others as inactive; [ ] = another dose, or the depositor's remark. Shown are actives, neighbours in structure and some others; about 1.7% of the full set was active somewhere. Calls come from the whole dose curve; as a rule, active = well fitted curve in the direction sought with a large enough effect; inconclusive = small, poorly fitted or top-dose-only effect, or another doubt; inactive = no such curve, though single readings can be large; an effect the other way counts as inactive or inconclusive. Potency is the fitted concentration of half-maximal effect.

`Cc1ccc(C(CNS(=O)(=O)c2ccc(Br)cc2)N2CCN(C)CC2)cc1` (stereo not given) gave GLP1R ag -1%, GLP1R cytotox -10%, PTHR1 ag -3%, RGS4 inhibitor 5% and GLP-1R inv ag 7.9µM*.
`CC(=O)Oc1ccc2c(C)c(CC(=O)N3CCN(C(=O)C4COc5ccccc5O4)CC3)c(=O)oc2c1C` (stereo not given) gave GLP1R ag 5%, GLP1R cytotox inactive, PTHR1 ag -19%, RGS4 inhibitor 8% and GLP-1R inv ag -14%.
For O=S(=O)(Nc1cccc(-c2ccc(N3CCCCCC3)nn2)c1)c1ccccc1Cl the results were GLP1R ag 14%, GLP1R cytotox -22%, PTHR1 ag -25%, RGS4 inhibitor 7%[56.9 µM] and GLP-1R inv ag 5µM*.
`CCN1CCN(CC(=O)Nc2ccc(S(=O)(=O)N3C(C)CCCC3C)cc2)CC1` (stereo not given) gave GLP1R ag 12%, GLP1R cytotox 4%, PTHR1 ag inactive, RGS4 inhibitor 5% and GLP-1R inv ag 11µM*.
`CCN(CC(=O)Nc1ccc(C)c(S(=O)(=O)N2CCOCC2)c1)Cc1ccccc1` gave GLP1R ag 5%, GLP1R cytotox 1%, PTHR1 ag inactive, RGS4 inhibitor -22% and GLP-1R inv ag inconclusive.
`CCc1nc2ccc(C(=O)Nc3cccc(OCC(=O)N(C)C)c3)cn2c1N(C)Cc1ccc(N(C)C)cc1` gave GLP1R ag 1%, GLP1R cytotox 2%, PTHR1 ag -13% and GLP-1R inv ag 19%.
CC(=O)c1ccc(OCCCC(=O)Nc2ccc(Cl)c(S(=O)(=O)N3CCOCC3)c2)cc1 was read as GLP1R ag 2%, GLP1R cytotox -7%, PTHR1 ag -47%, RGS4 inhibitor -8% and GLP-1R inv ag 1%.
CC(C)CCn1c(-c2nonc2N)nc2ccccc21 was read as GLP1R ag 1%, GLP1R cytotox -15%, PTHR1 ag -10%[57.5 µM], RGS4 inhibitor 12% and GLP-1R inv ag 2.2µM*.
Screening CN(C)c1ccc(N=Nc2nccs2)cc1 returned GLP1R ag -2%, GLP1R cytotox 11µM*, PTHR1 ag -38% and GLP-1R inv ag inconclusive.
Screening O=C(NNC(=O)C12CC3CC(CC(C3)C1)C2)c1ccccc1O returned GLP1R ag -4%, GLP1R cytotox -25%, PTHR1 ag -1%, RGS4 inhibitor 20% and GLP-1R inv ag inconclusive.
`CCOc1ccc(C(=O)NCC(=O)OCc2cc(C(C)=O)ccc2OC)cc1` gave GLP1R ag 13%, GLP1R cytotox -4%, PTHR1 ag -10%, RGS4 inhibitor -8% and GLP-1R inv ag 9%.
CN(C)CCOC1c2ccccc2CCc2ccc3ccccc3c21 (stereo not given) was read as GLP1R ag 2%, GLP1R cytotox inconclusive, PTHR1 ag -12%, RGS4 inhibitor 20% and GLP-1R inv ag 5.6µM*.
`O=C(NCC1CCCO1)c1ccc(CNS(=O)(=O)c2cccc(Cl)c2)cc1` (stereo not given) gave GLP1R ag 8%, GLP1R cytotox 9%, PTHR1 ag inactive, RGS4 inhibitor -52% and GLP-1R inv ag -2%.
Screening O=C(CCc1ccc(S(=O)(=O)NC2CCCCC2)cc1)N(Cc1ccccc1)Cc1ccccc1 returned GLP1R ag -4%, GLP1R cytotox -1%, PTHR1 ag -6%[57.5 µM], RGS4 inhibitor -19% and GLP-1R inv ag 8.9µM*.
For Cc1ccc(S(=O)(=O)N(C)C)cc1NC(=O)COC(=O)/C(=C/c1ccc(F)cc1)c1cccs1 the results were GLP1R ag -1%, GLP1R cytotox -9%, PTHR1 ag -7%, RGS4 inhibitor -29% and GLP-1R inv ag 10µM*.
For CC(=NNc1ccc2ccccc2n1)c1ccccc1O the results were GLP1R ag -21%, GLP1R cytotox inconclusive, PTHR1 ag -29%, RGS4 inhibitor 16% and GLP-1R inv ag 2.8µM*.
Screening COc1ccc(C2C(C#N)=C(N)N(Nc3ccccc3)C3=C2C(=O)CC(C)(C)C3)cc1C (stereo not given) returned GLP1R ag -12%, GLP1R cytotox 162%, PTHR1 ag -72%[57.5 µM], RGS4 inhibitor -6% and GLP-1R inv ag inconclusive.
CCc1ccc(NC(=O)c2ccc(F)c(S(=O)(=O)NC3CCCCCC3)c2)cc1 was read as GLP1R cytotox -29%, PTHR1 ag inactive, RGS4 inhibitor -7% and GLP-1R inv ag inconclusive.
Screening O=C(CSc1nc2ccccc2c(=O)n1-c1ccccc1)N1CCc2ccccc2C1 returned GLP1R ag 19%, GLP1R cytotox -3%, PTHR1 ag inactive, RGS4 inhibitor -5% and GLP-1R inv ag -19%.
O=C(CCn1c(=O)c2ccccc2n(Cc2ccc(F)cc2Cl)c1=O)NCc1ccc2c(c1)OCO2 was read as GLP1R ag 0%, GLP1R cytotox 5%, PTHR1 ag -20%, RGS4 inhibitor -4% and GLP-1R inv ag 18%.
Screening CCC(=O)N(CCC1(C(C)C)CCOC(C)(C)C1)C(C)c1cccs1 (stereo not given) returned GLP1R ag -8%, GLP1R cytotox 2%, PTHR1 ag -29%, RGS4 inhibitor -7% and GLP-1R inv ag inconclusive.
Cc1ccc(CSc2cn(CC(=O)N3CCCCCC3)c3ccccc23)cc1 was read as GLP1R cytotox 0%, PTHR1 ag -28%, RGS4 inhibitor 14% and GLP-1R inv ag 10µM*.
`Cc1cc(Cl)cc(Br)c1OCCCNCC(C)O` (stereo not given) gave GLP1R ag 15%, GLP1R cytotox -23%, PTHR1 ag inactive, RGS4 inhibitor 0% and GLP-1R inv ag 4µM*.
Screening C/C(=C\c1ccccc1)C(=O)Nc1ccc(Cl)cn1 returned GLP1R ag -2%, GLP1R cytotox 8%, PTHR1 ag -58%, RGS4 inhibitor -43% and GLP-1R inv ag inconclusive.
O=C(Nc1ccc(F)cc1)c1ccccc1Oc1ccc(C(F)(F)F)cc1[N+](=O)[O-] was read as GLP1R ag -12%, GLP1R cytotox inconclusive, PTHR1 ag -35%, RGS4 inhibitor -1% and GLP-1R inv ag 10µM*.
Screening CC(NCc1ccc(OCc2ccc(Cl)cc2)cc1)C(O)c1ccccc1 (stereo not given) returned GLP1R ag 9%, GLP1R cytotox inconclusive, PTHR1 ag -31%, RGS4 inhibitor 24% and GLP-1R inv ag 10µM*.
`COc1cc(NC(=O)CN2C(=O)NC3(CCOc4ccccc43)C2=O)cc(OC)c1` (stereo not given) gave GLP1R ag 7%, GLP1R cytotox -5%, PTHR1 ag -2%, RGS4 inhibitor 24% and GLP-1R inv ag -24%.

Compound activity from PubChem BioAssay.
